Rows were chosen to be rich in hits. Some 2.8% of all compounds tested hit in one or more screens of this group.
MITF act: activators of MITF-driven TRPM1 promoter activity in SK-MEL-5 cells | SK-MEL-5 TRPM1-promoter luciferase, 24 h; % of positive control, neutral wells = 0 | activation, % at 12.5 µM | hit rate 0.75% among 300,000 | AID 588334;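 active = mean activation of at least 80% with every replicate also reaching 80%; inconclusive = mean reaches 80% but some replicate falls short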;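 also: 0% = neutral control wells and 100% = parthenolide positive control wells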
FXN GAA850 act: increases GAA850 frataxin promoter reporter activity; HEK293 lucGAA850 FXN promoter luciferase reporter, 24 h; percent of 10 µM SAHA response; activation, % at 6 µM; hit rate 0.56% among 360,000; AID 540364;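 active = activation above the average of all compounds screened plus 3 SD, cutoff fixed separately per campaign, cut at about 7.5% in these data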;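 also: 0% = DMSO wells and 100% = 10 µM SAHA wells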
Wnt act: Wnt/beta-catenin pathway activation; Wnt/beta-catenin reporter cell assay, activator, plate reader; activation, % at 9.35 µM; AID 743398; hit rate 1.2% among 300,000; in the data active = activation above about 30%, passing the limit was not always enough; inconclusive = no clear call, values can overlap the other calls;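 also: 0% = neutral control wells and 100% = positive control wells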
esBAF inh: blocks esBAF chromatin remodeling in mouse ES cells. reporter increase, % at 12.5 µM. Bmi1-luciferase knock-in reporter, 24 h; 100% = twice the neutral-well signal. hit rate 2% among 350,000; in the data active = activation above about 40%; inconclusive = no clear call, values can overlap the other calls;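 also: 0% = median of the plate's neutral control wells and 100% = double that signal; a rise in the Bmi1 reporter signal indicates esBAF inhibition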
* hit, by the source's call; u = inconclusive; x = no result shown.

SMILES	MITF act	FXN GAA850 act	Wnt act	esBAF inh
COc1ccc(-n2ncc3c(NCc4ccco4)ncnc32)cc1	x	1	x	22
CC(C)NC(=O)Nc1ccc2c(c1)C(=O)N([C@@H](C)CO)C[C@@H](C)[C@H](CN(C)CC1CCCCC1)OCCCC[C@H](C)O2	x	x	x	-6
CO[C@@H]1CN(C)C(=O)c2cc(NS(=O)(=O)c3ccc(Oc4ccccc4)cc3)ccc2OC[C@H](C)NC[C@@H]1C	x	x	x	0
CCNC(=O)C[C@H]1CC[C@@H]2[C@H](COc3ccc(NC(=O)NC(C)C)cc3C(=O)N2C)O1	x	x	x	0
O=C(NNC(=S)Nc1ccccc1Cl)c1ccccc1	93*	4	24	71*
C[C@H]1CN([C@@H](C)CO)S(=O)(=O)c2ccc(-c3cncnc3)cc2O[C@@H]1CN(C)C(=O)C1CC1	x	x	x	-3
C[C@@H]1CCCCO[C@H](CN(C)C)[C@H](C)CN([C@@H](C)CO)C(=O)c2cc(NC(=O)c3ccncc3)ccc2O1	x	x	x	-2
CC1CN(Cc2ccccc2)c2nc3c(c(=O)[nH]c(=O)n3C)n2C1 (stereo unspecified)	-1	3	34*	x
CCC(=O)Nc1ccc2c(c1)C(=O)N(C)C[C@@H](OC)[C@@H](C)CN(Cc1cncnc1)[C@H](C)CO2	x	x	x	-1
Cc1ccccc1-c1cc(-c2ccccc2O)n[nH]1	26	6	55*	-29
O=C(Nc1ccc(-c2ccccc2)cc1)[C@@H]1[C@@H](CO)[C@@H]2Cn3c(cccc3=O)[C@H]1N2Cc1ccccc1	x	x	x	2
CC(C)c1nc2sc3c(NCc4ccccc4)ncnc3c2c2c1COC(C)(C)C2	-3	1	x	0
Cc1ccc(C(=O)Nc2ccccc2C(=O)NC(Cc2c[nH]c3ccccc23)C(=O)O)cc1 (stereo unspecified)	-3	2	-1	x
C=CCn1c(C)cc(C(=O)CSc2nc3ccccc3o2)c1C	46	2	47*	x
O=C(Nc1ccc2c(c1)OCO2)c1ccc(CO)cc1	35	2	48*	38
O=C(O)c1c(NC(=O)c2cccc3ccccc23)sc2c1CCC2	x	2	-6	4
CN(CCC#N)C(=O)COC(=O)c1c2c(nc3ccccc13)/C(=C\c1ccco1)CC2	31	2	-2	56*
COc1ccc2c(c1)CC/C2=N\OC(=O)c1ccccc1C	117*	7	3	x
CCCc1nc2ccc(NC(=O)c3cccs3)cc2c(=O)n1Cc1ccccc1Cl	6	0	-2	x
O=C(NCCS(=O)(=O)NCCc1ccccc1)c1ccc2c(c1)OCO2	108*	6	-1	x
O=C(NCc1cc(C(F)(F)F)ccc1F)C1CCC(=O)N(C2CCCCCC2)C1 (stereo unspecified)	7	1	1	5
COC(=O)C[C@H]1C[C@H]2c3cc(NS(=O)(=O)c4ccccc4)ccc3O[C@H]2[C@@H](CO)O1	x	x	x	7
CCOC(=O)N/N=C\C=C\c1ccc2c(c1)OCO2	73	2	50*	x
COc1c(C(=O)Nc2ccc(Br)cn2)ccc2ccccc12	67	5	29	49*
CC(C)NC(=O)Nc1ccc2c(c1)C(=O)N([C@@H](C)CO)C[C@H](C)[C@@H](CN(C)S(=O)(=O)c1ccc(Cl)cc1)O2	x	x	x	3
CCc1ccc(N(C(=O)c2ccco2)C(C(=O)NC2CCCC2)c2ccncc2)cc1 (stereo unspecified)	17	7	8	42*
